Data reported in the supplement of paper PMC10849652.
About 7,900 targets were measured; listed, in parts, are those with a hit and a random draw of the rest. About 0.6% of all pairs of compound and target were hits. A number with no mark means an inactive call.

How the values were obtained:
Assay in all cases: log2 fold change, soluble protein after heating vs DMSO (PISA); higher = thermal stabilisation; K562 cells, 10 uM, 30 min; active = over 0.2 and 3.5 SD of the protein, either way, in both replicates (recomputed)
[1] = compound: CN1CCN(CCOc2cc(OC3CCOCC3)c3c(Nc4c(Cl)ccc5c4OCO5)ncnc3c2)CC1 [saracatinib]
Outline: (§1)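 K562 cells at 2×10^6 cells/mL were treated with 10 μM compound for 30 min. Aliquots were heated for 3 min across 48°C-58°C, pooled, and extracted in PBS with 0.5% NP-40 at 4°C; soluble protein was the supernatant after 21,000xg for 90 min. Soluble protein was quantified by TMTpro 16plex LC-MS/MS with channel sums equalised, and reported as log2 fold change in thermal stability against DMSO controls, with values from duplicates.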

[2] = compound: CN1CCN(c2nc(C3=C(c4c[nH]c5ccccc45)C(=O)NC3=O)c3ccccc3n2)CC1 [sotrastaurin]
Outline: as §1

[3] = compound: CN1CC[C@H](c2c(O)cc(O)c3c(=O)cc(-c4ccccc4Cl)oc23)[C@H](O)C1 [alvocidib]
Outline: as §1

[4] = compound: CN1CCc2c(c3ccccc3n2Cc2ccc(C(=O)NO)cc2)C1 [Tubastatin A]
Outline: as §1

[5] = compound: CNC(=O)C1=CC=CC=C1NC2=NC(=NC=C2Cl)NC3=C(C=C(C=C3)N4CCOCC4)OC
Outline: as §1

[6] = compound: CNC(=O)c1ccc(Nc2ncc(C(F)(F)F)c(NCc3nccnc3N(C)S(C)(=O)=O)n2)cc1 [defactinib]
Outline: as §1

[7] = compound: CNCc1ccc(-c2[nH]c3cc(F)cc4c3c2CCNC4=O)cc1 [rucaparib]
Outline: as §1

[8] = compound: CNc1nc(-c2ccc3c(N)n[nH]c3c2)cc(N2C[C@@H](C(=O)NC3CCCCC3)CC[C@H]2C)n1
Outline: as §1

[9] = compound: COC(=O)N[C@@H](C)CNc1nccc(-c2cn(C(C)C)nc2-c2cc(Cl)cc(NS(C)(=O)=O)c2F)n1 [encorafenib]
Outline: as §1

[10] = compound: COC(=O)[C@H](CCSC)NC(=O)C1=C(C=C(C=C1)NC[C@H](CS)N)C2=CC=CC=C2
Outline: as §1

[11] = compound: COC1=CC=C(C=C1)CN2C=CC3=C2C=C(C=C3)C(=O)NO
Outline: as §1

[12] = compound: CON(C)C(=O)N1N=C(c2cc(F)ccc2F)S[C@@]1(CCCN)c1ccccc1 [filanesib]
Outline: as §1

[13] = compound: CO[C@H]1C[C@@H]2CC[C@@H](C)[C@@](O)(O2)C(=O)C(=O)N2CCCC[C@H]2C(=O)O[C@H]([C@H](C)C[C@@H]2CC[C@H](n3cnnn3)[C@H](OC)C2)CC(=O)[C@H](C)/C=C(\C)[C@@H](O)[C@@H](OC)C(=O)[C@H](C)C[C@H](C)/C=C/C=C/C=C/1C [zotarolimus]
Outline: as §1

[14] = compound: COc1cc(C(=O)O)ccc1NC(=O)[C@@H]1N[C@@H](CC(C)(C)C)[C@](C#N)(c2ccc(Cl)cc2F)[C@H]1c1cccc(Cl)c1F [idasanutlin]
Outline: as §1

[15] = compound: COc1cc(Nc2ncc3c(n2)-c2ccc(Cl)cc2C(c2c(F)cccc2OC)=NC3)ccc1C(=O)O [alisertib]
Outline: as §1

[16] = compound: COc1cc2nc(-c3cc(F)ccc3O)nc(N[C@@H]3CNC[C@H]3C(C)(C)O)c2cc1OC
Outline: as §1

[17] = compound: COc1cc2ncnc(Nc3ccc(F)c(Cl)c3)c2cc1OCCCN1CCOCC1 [gefitinib]
Outline: as §1

[18] = compound: COc1cccc2cc(-c3nc([C@H]4CC[C@H](C(=O)O)CC4)n4ncnc(N)c34)[nH]c12
Outline: as §1

[19] = compound: CS(=O)(=O)CCNCc1ccc(-c2ccc3ncnc(Nc4ccc(OCc5cccc(F)c5)c(Cl)c4)c3c2)o1 [lapatinib]
Outline: as §1

[20] = compound: CS(=O)(=O)N1CCN(Cc2cc3nc(-c4cccc5[nH]ncc45)nc(N4CCOCC4)c3s2)CC1 [pictilisib]
Outline: as §1

UniProt P55263, sequence (P55263 whole entry, looked up): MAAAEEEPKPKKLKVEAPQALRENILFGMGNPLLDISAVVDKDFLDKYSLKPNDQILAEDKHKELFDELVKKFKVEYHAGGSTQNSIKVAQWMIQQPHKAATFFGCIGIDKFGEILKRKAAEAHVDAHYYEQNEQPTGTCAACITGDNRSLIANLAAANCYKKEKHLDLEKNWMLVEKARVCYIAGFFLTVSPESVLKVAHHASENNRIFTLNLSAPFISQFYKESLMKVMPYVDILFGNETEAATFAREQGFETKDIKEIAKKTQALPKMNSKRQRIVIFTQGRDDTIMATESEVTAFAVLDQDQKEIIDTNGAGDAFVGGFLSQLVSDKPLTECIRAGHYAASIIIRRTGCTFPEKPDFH
UniProt Q15059, sequence (Q15059 whole entry, looked up): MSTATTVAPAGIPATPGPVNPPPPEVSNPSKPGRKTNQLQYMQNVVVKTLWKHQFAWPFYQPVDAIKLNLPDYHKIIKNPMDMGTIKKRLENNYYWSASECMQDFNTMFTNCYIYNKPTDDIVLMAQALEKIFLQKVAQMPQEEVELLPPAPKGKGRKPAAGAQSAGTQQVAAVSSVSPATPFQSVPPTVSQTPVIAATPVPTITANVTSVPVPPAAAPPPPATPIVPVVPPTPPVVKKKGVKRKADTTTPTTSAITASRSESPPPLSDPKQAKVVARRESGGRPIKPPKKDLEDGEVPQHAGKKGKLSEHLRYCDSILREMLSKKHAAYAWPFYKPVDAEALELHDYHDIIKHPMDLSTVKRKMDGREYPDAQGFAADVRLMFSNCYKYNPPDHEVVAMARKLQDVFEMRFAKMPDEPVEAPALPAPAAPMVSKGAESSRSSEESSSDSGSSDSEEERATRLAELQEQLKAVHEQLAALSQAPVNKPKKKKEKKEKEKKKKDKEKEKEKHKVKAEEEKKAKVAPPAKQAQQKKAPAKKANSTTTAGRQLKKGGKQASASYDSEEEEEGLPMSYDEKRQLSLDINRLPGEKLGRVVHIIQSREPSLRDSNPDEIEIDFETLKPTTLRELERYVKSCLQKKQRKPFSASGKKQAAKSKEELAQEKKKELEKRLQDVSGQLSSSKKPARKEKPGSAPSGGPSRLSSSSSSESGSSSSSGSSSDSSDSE
UniProt Q13733, sequence (Q13733 whole entry, looked up): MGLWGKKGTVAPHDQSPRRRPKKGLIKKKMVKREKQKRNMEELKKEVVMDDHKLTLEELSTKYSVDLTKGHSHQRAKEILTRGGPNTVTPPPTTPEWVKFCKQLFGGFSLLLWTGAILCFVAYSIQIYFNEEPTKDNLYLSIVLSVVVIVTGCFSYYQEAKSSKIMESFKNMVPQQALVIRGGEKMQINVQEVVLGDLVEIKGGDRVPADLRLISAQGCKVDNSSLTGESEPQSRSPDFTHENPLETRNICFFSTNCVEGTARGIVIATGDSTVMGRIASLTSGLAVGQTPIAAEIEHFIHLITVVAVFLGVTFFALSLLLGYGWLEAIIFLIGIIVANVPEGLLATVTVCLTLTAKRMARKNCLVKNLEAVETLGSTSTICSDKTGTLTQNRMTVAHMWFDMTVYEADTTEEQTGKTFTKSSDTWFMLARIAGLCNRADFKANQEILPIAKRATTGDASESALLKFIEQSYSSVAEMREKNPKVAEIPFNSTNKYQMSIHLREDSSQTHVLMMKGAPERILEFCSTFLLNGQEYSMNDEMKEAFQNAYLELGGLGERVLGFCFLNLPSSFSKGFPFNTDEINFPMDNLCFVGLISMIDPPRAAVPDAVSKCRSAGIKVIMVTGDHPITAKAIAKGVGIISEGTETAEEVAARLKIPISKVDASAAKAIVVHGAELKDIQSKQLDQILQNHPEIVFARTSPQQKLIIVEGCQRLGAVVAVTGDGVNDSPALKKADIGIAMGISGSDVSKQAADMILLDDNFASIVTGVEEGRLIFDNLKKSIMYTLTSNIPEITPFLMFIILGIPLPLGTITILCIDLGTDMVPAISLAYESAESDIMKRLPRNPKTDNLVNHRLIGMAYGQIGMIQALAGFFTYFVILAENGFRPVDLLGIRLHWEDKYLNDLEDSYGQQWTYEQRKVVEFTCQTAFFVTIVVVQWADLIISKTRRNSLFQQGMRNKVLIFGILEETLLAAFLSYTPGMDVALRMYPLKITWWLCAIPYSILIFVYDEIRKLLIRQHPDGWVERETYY
UniProt Q9UI12, sequence (Q9UI12 whole entry, looked up): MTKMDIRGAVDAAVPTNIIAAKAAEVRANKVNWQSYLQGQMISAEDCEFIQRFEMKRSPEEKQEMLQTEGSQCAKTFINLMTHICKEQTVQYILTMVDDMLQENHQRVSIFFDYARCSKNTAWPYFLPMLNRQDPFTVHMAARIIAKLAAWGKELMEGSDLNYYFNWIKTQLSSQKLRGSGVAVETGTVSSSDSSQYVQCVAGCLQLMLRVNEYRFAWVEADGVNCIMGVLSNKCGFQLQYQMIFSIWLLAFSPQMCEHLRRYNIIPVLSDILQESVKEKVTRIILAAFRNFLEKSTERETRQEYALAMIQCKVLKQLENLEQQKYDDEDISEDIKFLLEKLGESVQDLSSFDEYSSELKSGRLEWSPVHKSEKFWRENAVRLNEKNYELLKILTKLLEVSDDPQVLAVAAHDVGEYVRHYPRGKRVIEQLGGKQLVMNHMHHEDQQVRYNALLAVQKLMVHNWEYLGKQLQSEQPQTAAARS
UniProt O43865, sequence (O43865 whole entry, looked up): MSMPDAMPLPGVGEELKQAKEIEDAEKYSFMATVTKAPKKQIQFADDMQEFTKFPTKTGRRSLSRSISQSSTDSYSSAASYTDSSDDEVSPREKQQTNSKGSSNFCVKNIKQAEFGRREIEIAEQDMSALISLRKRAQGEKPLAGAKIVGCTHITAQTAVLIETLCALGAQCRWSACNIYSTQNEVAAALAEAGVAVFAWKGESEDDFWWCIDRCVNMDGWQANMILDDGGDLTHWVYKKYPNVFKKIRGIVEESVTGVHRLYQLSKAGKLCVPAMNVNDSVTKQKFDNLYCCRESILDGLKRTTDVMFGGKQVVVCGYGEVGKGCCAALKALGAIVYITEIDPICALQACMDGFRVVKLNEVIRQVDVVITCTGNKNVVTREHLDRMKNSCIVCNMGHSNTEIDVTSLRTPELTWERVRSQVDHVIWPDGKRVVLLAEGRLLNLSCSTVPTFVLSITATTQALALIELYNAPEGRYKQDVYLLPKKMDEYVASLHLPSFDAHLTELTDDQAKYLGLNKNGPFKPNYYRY
UniProt Q93050, sequence (Q93050 whole entry, looked up): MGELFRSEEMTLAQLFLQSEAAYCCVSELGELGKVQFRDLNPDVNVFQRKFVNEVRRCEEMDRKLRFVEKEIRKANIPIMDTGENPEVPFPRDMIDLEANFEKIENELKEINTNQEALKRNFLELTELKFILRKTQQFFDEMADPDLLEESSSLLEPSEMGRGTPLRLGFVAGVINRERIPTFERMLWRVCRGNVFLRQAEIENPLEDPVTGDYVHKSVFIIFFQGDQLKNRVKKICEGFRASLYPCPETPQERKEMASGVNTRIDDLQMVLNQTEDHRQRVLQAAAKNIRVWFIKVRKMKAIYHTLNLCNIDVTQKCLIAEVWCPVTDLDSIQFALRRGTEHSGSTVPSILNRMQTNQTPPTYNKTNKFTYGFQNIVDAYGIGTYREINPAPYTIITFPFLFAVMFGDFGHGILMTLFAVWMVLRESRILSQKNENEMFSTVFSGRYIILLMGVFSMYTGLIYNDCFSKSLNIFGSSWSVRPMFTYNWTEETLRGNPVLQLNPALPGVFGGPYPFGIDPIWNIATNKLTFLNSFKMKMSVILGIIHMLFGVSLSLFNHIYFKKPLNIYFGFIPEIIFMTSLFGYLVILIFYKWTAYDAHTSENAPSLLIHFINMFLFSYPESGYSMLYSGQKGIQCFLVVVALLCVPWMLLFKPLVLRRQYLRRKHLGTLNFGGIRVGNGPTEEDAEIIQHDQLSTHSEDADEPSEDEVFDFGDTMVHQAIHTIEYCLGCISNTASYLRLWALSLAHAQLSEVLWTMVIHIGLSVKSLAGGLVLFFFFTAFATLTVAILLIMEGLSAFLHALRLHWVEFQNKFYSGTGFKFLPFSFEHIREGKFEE
UniProt Q99943, sequence (Q99943 whole entry, looked up): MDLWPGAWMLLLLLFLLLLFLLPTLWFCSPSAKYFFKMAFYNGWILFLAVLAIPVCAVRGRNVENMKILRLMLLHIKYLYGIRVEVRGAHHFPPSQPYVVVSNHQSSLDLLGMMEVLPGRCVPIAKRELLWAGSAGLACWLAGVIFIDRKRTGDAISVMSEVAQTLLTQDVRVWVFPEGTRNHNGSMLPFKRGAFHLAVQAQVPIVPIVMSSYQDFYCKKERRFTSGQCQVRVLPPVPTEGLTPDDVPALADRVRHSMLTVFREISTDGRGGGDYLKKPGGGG
UniProt Q02252, sequence (Q02252 whole entry, looked up): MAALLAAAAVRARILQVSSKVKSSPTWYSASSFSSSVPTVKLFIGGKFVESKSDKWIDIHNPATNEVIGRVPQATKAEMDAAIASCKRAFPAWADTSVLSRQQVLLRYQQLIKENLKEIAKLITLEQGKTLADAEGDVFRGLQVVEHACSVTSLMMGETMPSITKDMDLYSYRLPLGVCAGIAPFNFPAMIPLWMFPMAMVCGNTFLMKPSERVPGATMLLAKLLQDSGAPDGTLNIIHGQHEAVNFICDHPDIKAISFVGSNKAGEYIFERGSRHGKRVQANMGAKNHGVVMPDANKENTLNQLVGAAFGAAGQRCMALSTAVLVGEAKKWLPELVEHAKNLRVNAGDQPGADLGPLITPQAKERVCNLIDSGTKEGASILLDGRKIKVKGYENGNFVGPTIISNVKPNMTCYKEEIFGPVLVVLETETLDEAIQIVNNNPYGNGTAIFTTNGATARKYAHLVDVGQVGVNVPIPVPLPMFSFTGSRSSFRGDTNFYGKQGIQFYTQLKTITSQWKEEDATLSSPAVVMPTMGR

Target	log2 fold change [1]	log2 fold change [2]	log2 fold change [3]	log2 fold change [4]	log2 fold change [5]	log2 fold change [6]	log2 fold change [7]	log2 fold change [8]	log2 fold change [9]	log2 fold change [10]	log2 fold change [11]	log2 fold change [12]	log2 fold change [13]	log2 fold change [14]	log2 fold change [15]	log2 fold change [16]	log2 fold change [17]	log2 fold change [18]	log2 fold change [19]	log2 fold change [20]
ALDH6A1 (UniProt Q02252)	0.031	0.144	-0.098	0.03	0.021	-0.021	0.021	-0.045	0.024	-0.008	-0.128	-0.025	0.024	-0.032	-0.09	0.029	0.04	0.066	0.02	0.063
ATP1A1 (UniProt P05023)	0.046	0.039	-0.034	-0.026	-0.026	-0.024	-0.009	0.011	-0.001	0.014	0.09	0.013	0.002	0.004	-0.092	0.032	0.03	0.054	-0.019	-0.023
BMP2K (UniProt Q9NSY1)	0.071	0.023	0.088	0.015	0.183	0.179	0.064	-0.029	-0.069	-0.012	0.032	-0.019	0.029	-0.092	0	0.055	0.024	0.111	0.01	0.102
BTAF1 (UniProt O14981)	0.087	0.001	-0.022	-0.041	-0.027	-0.074	-0.089	-0.012	0.026	0.007	0.018	-0.006	-0.004	-0.095	0.175	0.093	-0.045	-0.028	-0.01	-0.032
ADK (UniProt P55263)	0.158	0.26	0.305	-0.007	0.119	0.055	-0.021	-0.017	-0.044	0.002	-0.009	-0.013	-0.014	-0.083	-0.037	0.015	0.199	0.007	0.21	0.167
APLP2 (UniProt Q06481)	0.072	0.094	0.011	0.014	0.009	-0.055	-0.082	-0.051	0.02	0.051	0.036	0.219 (active)	0.002	0.058	-0.039	0.038	0.106	-0.04	0.09	0.091
ABHD16A (UniProt O95870)	0.01	0.214	-0.033	0.004	0.031	-0.065	-0.017	0.162	-0.05	0.031	0.051	0.067	0.204	-0.042	-0.049	0.347 (active)	0.158	-0.039	0.235	0.018
BRD3 (UniProt Q15059)	0.093	-0.116	-0.076	-0.571 (active)	0.011	-0.319	-0.083	0.325	0.086	-0.128	0.027	0.297	-0.077	-0.012	-0.035	0.086	0.227	-0.002	-0.057	0.081
ATP7B (UniProt P35670)	0.069	0.005	-0.085	0.01	-0.019	-0.011	-0.044	0.005	0.052	-0.021	-0.02	0.087	-0.075	-0.233 (active)	-0.02	-0.011	0.028	0.026	0.061	0.061
ACBD6 (UniProt Q9BR61)	-0.129	-0.115	-0.076	0.196	0.067	-0.112	-0.061	0.006	0.098	-0.047	0.099	0.034	0.016	0.09	-0.088	0.133	-0.018	-0.271	-0.14	0.012
ATP6V1H (UniProt Q9UI12)	-0.047	-0.015	-0.065	0.046	-0.016	-0.042	0.016	0.054	0.016	-0.043	0.035	-0.106	0.055	-0.067	-0.1	-0.064	-0.121	-0.073	-0.009	-0.063
ATP13A2 (UniProt Q9NQ11)	0.061	0.036	0.023	0.026	0.015	-0.116	0	0.039	-0.027	0.026	0.053	-0.134	0.023	0.027	-0.143	0.019	-0.005	0.053	-0.005	0.066
AGPAT1 (UniProt Q99943)	-0.009	0.045	0.002	-0.004	0.074	-0.079	-0.109	-0.011	0.039	0.003	-0.004	0.001	-0.048	-0.059	-0.081	0.176	0.028	0.021	0.074	0.017
ATP1A4 (UniProt Q13733)	0.066	-0.088	0.015	-0.017	0.151	0.033	-0.076	-0.108	0.021	0.118	0.042	0.006	0.006	0.063	-0.083	0.003	0.057	-0.024	-0.01	0.016
ATP6V0A1 isoform 3 (UniProt Q93050)	-0.253	-0.236	0.06	0.089	-0.052	0.125	0.154	0.032	0.196	-0.02	0.021	-0.105	0.073	0.112	0.027	-0.298	-0.18	-0.21	0.033	-0.284
AHCYL1 (UniProt O43865)	0.101	0.014	0.1	-0.042	0.182	0.104	0.044	0.061	-0.043	-0.005	0.015	-0.05	-0.017	-0.056	-0.087	0.046	0.029	0.093	0.014	0.126
